POLI inh: inhibitors of human DNA polymerase iota. Q9UNA4. Pol iota fluorescent replication assay, 10 min. Potency, µM (top dose mostly 115 µM), inactives show top-dose activity, negative = inhibition, actives largely listed as inhibitors. 390,000 tested, 1% active. AID 588590; further: potency means the concentration at half of the fitted maximal effect
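Fluorescent replication assay read twice, at 0 min and 10 min after adding 50 nM (final) substrate. Enzyme (10 nM) and compounds were first incubated 15 min at room temperature; enzyme-free buffer wells were negative controls.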
POLK inh: DNA polymerase kappa (human) inhibition. Q9UBT6. purified Pol kappa, fluorescent DNA synthesis assay, 10 min. Potency, µM (titrated, usually from 107 µM), for the others: top-dose activity, negative = inhibition, actives largely listed as inhibitors. 400,000 tested, 0.53% active. AID 588579; further: potency means the concentration at half of the fitted maximal effect; on the % scale 0 is the no-effect control and ±100 the full control effect
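First, compounds were pin-transferred onto 10 nM Pol kappa. After 15 min at room temperature, substrate was added to 50 nM final. Fluorescence was then measured kinetically at 0 and 10 min.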
Pol eta inh: DNA polymerase eta (human) inhibition | Q9Y253 | recombinant Pol eta, fluorescent DNA replication assay | Potency, µM (top dose mostly 114 µM), inactives show at the highest dose activity change, negative = inhibition, usual class: inhibitors | 390,000 tested, 1.2% active | AID 588591; further: potency means the concentration at half of the fitted maximal effect; on the % scale 0 is the no-effect control and ±100 the full control effect
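Fluorescent replication assay: 50 nM final substrate added after a 15 min room-temperature compound preincubation with 10 nM enzyme. Signal taken at 0 min and again at 10 min.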
POLB inh: blocks human DNA polymerase beta activity; AID 485314; Pol beta primer extension/strand displacement, fluorescence kinetic; Potency, µM (highest dose often 114 µM), for inactives: at the top dose activity change, negative = inhibition, actives largely listed as inhibitors; 340,000 tested, 1.3% active; further: potency means the concentration at half of the fitted maximal effect; on the % scale 0 is the no-effect control and ±100 the full control effect
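Homogeneous kinetic assay of primer extension and strand displacement by 10 nM Pol beta, preincubated 15 min at room temperature with compound before 50 nM substrate (final) was added. Read at 0 and 10 min; four-parameter Hill fit.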
WRN inhibitor: inhibitors of human WRN helicase | Q14191 | WRN helicase unwinding, fluorescent forked duplex, kinetic | Potency, µM (series often up to 114 µM), inactives show at the top dose activity change, negative = inhibition, hits mostly inhibitors | 360,000 tested, 0.46% active | AID 651768; further: potency means the concentration at half of the fitted maximal effect; on the % scale 0 is the no-effect control and ±100 the full control effect; nearly all actives have a fitted effect of over 55% in size
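WRN at 20 nM final was preincubated with compound for 15 min at room temperature; reaction started with 100 nM forked duplex oligonucleotide carrying fluorophore and quencher plus 2 mM ATP (final). Unwinding followed kinetically by red fluorescence (ex 525/em 598 nm).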
PI5P4K alpha inh: blocks human PI5P4K alpha kinase activity | P48426 | PI5P4Kalpha enzyme, ADP-Glo luminescence, 60 min; hits give low values | max response, % | 330,000 tested, 1.2% active | AID 652105; active means max response of -50% or lower; inconclusive means between -30% and -50%; inactive means -30% or higher; further: value at the top dose of about 77 µM; on the % scale 0 is the no-effect control and ±100 the full control effect
Target sequence (P48426 whole entry, looked up): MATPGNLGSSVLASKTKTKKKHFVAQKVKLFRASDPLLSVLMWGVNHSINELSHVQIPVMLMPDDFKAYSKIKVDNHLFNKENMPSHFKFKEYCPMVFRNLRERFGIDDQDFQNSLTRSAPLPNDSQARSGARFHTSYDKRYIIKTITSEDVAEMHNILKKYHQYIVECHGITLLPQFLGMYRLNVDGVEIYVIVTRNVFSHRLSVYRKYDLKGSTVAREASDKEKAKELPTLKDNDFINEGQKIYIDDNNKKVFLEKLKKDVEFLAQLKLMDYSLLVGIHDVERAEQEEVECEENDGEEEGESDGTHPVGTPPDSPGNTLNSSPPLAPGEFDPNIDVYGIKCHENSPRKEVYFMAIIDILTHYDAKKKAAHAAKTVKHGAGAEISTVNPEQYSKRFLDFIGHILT
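ADP-Glo luminescence end-point read after a 60 min room-temperature kinase reaction of PI5P4Kalpha plus substrate, initiated with ATP at 5 microM final. Buffer: 0.038 M HEPES pH 7.4, EGTA, 0.1% CHAPS, 5% DMSO.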
Numbers without * were called inactive; ? = inconclusive; . = not tested or not shown; ! = repeats disagree; [ ] = another dose, or the depositor's remark. This is a sample that favours compounds with a hit; in the whole collection about 2.8% have one here. Unless noted, the call rests on the fitted dose curve; in most records, active means well fitted curve in the direction sought with a large enough effect; inconclusive means small, poorly fitted or top-dose-only effect, or another doubt; inactive means no such curve, though single readings can be large; an effect the other way counts as inactive or inconclusive.

SMILES	POLI inh	POLK inh	Pol eta inh	POLB inh	WRN inhibitor	PI5P4K alpha inh
CCCN1CCc2cc(O)cc3c2[C@H]1Cc1ccc(O)c(O)c1-3	14.1µM*	-9.6%[60.1 µM]	-7.6%	.	-0.3%	?
COc1cc(-c2oc3cc(O)cc(O)c3c(=O)c2O)ccc1O	-11.7%	?	.	.	.	.
Cc1ccc(-n2c(/C=C\c3ccc(F)c(F)c3)nc3ccccc3c2=O)c(C)c1	20.4%	-11.4%[60.1 µM]	-17.3%	4.1%	.	.
O=c1c2ccccc2nc(/C=C/c2ccccc2)n1-c1ccc(O)cc1	49.9%	-4.6%	-11.1%	12.3%	-11.5%	-2.6
CN(C)[C@H]1C(=O)C(C(N)=O)=C(O)[C@]2(O)C(=O)C3=C(O)c4c(O)cccc4[C@@](C)(O)[C@H]3C[C@@H]12	.	-7.8%[12 µM]	.	.	.	.
COC(=O)C1=C(c2ccccc2OCc2ccccc2)C[C@@H]2CC[C@H]1N2C(=O)NC1CCN(Cc2ccccc2)CC1	-27.7%	-10.5%	-17.7%	.	-0.4%	1.1
Cc1ccc(NC2C(=O)NC(=O)NC2=O)cc1	0.708µM*	-15.1%	79.4µM*	.	-17.8%	0.6
CCCCn1c(O)c(/C=N/NC(=O)c2ccncc2)c(=O)[nH]c1=O	22.4%	-10.3%	-10.4%	-7.4%	-19.0%	-65.4*
COc1cc(/C=C/c2nc3ccccc3c(=O)n2-c2ccccc2O)ccc1O	118.0%	-5.3%	-25.3%	-4.7%	-11.2%	0.7
Cc1ccc(Cl)cc1Nc1nn2c(=O)c3ccc(C(=O)NCc4cccs4)cc3nc2s1	?	-6.3%[60.1 µM]	?	8.91µM*	.	.
C=CCC1C(=O)NC(=S)NC1=O	48.9%	-1.6%	1.5%	7.3%	?	-63.3*
C[N+]1([O-])[C@H]2CC[C@H]1CC(OC(=O)[C@@H](CO)c1ccccc1)C2 (some centres undefined)	.	-15.4%[60.1 µM]	.	.	.	.
COc1ccc2cc1Oc1ccc(cc1)C[C@H]1c3cc(c(OC)cc3CCN1C)Oc1c(OC)c(OC)cc3c1[C@H](C2)N(C)CC3	-57.7%	-43.2%	-12.1%	-1.3%	4.1%	-17.8
CCN1C(=O)C(=Cc2ccc(C)s2)C(=O)N(CC)C1=S	0.5%	-12.7%	25.1µM*	?	?	-68.6*
O=C1NC(=O)C(Nc2ccccc2)C(=O)N1	3.16µM*	-5.8%	4.2%	.	4.5%[11.6 µM]	8.6
O=c1c2ccccc2nc(/C=C/c2ccc(O)c(O)c2)n1-c1ccccc1	?	-18.8%	17.8µM*	?	-9.2%[11.6 µM]	-25.9
CCOc1ccccc1N1C(=O)NC(=O)/C(=C/c2ccc3c4c(cccc24)CC3)C1=O	-8.1%	-5.2%	?	39.1%	50.1µM*	-64.2*
CCCC12CN3CC(C)(CN(C1)C3c1ccccn1)C2=O (centres undefined)	7.4%	8.1%	-4.4%	3.4%	.	.
CN1CCc2cc(O)cc3c2[C@H]1Cc1ccc(O)c(O)c1-3	-20.3%	-5.9%[60.1 µM]	4.5%	.	-34.6%	-52.2*
Cc1cccc(NC(=O)c2cc3c(=O)n4ccccc4nc3n2C)c1C	-11.2%	-12.1%	-13.9%	?	.	.
COc1cc(/C=C/c2nc3ccccc3c(=O)n2-c2cccc(O)c2)ccc1O	17.8µM*	?	?	?	?	-19.0
c1cc(OCCN2CC2)ccn1	-6.3%	-15.5%	-8.6%	.	-3.2%	3.2
CC/C(=C\C=C\[C@@H]1C=C[C@@H]2CCC[C@H]2[C@@H]1C(=O)c1ccc[nH]1)[C@@H]1O[C@@H]([C@@H](C)C(=O)O)CC[C@@H]1C	?	?	89.1µM*	?	-34.7%	-29.8
O=[N+]([O-])c1cc(-c2ccc([As](=O)(O)O)cc2)ccc1[As](=O)(O)O	.	.	.	20µM*	.	.
CCOc1ccccc1NC(=O)c1sc2nc3c(cc2c1N)CN(Cc1ccccc1)CC3	44.3%	0.0%	-15.6%	0.0%	.	.
SMILES	POLI inh	POLK inh	Pol eta inh	POLB inh	WRN inhibitor	PI5P4K alpha inh
COc1cc2c3c(c1OC)Oc1ccc(cc1)C[C@H]1c4c(cc(OC)c(OC)c4Oc4ccc(cc4)C[C@@H]3N(C)CC2)CCN1C	35.3%	6.6%	-23.0%	.	1.9%	-91.9*
CCN(CC)CCN=Cc1c(O)n(CCc2ccccc2)c(=O)[nH]c1=O	?	0.3%	-1.3%	3.2%	16.4%	-22.0
CN(C)C1C(=O)C(C(N)=O)=C(O)C2(O)C(=O)C3=C(O)c4c(O)cccc4C(C)(O)C3CC12 (centres undefined)	?	?	-6.9%	3.16µM*	-3.4%	-9.1
COc1cccc(NC(=O)c2ccc3c(=O)n4nc(Nc5ccccc5OC)sc4nc3c2)c1	?	3.3%	?	-3.4%	.	.
CC(C)c1ccc(-n2c(O)c(/C=N/NC(=O)c3ccccc3O)c(=O)[nH]c2=S)cc1	-0.7%	-13.6%	-18.1%	6.6%	-32.8%	-64.8*
CCCN1CCc2cccc3c2C1Cc1ccc(O)c(O)c1-3 (centres undefined)	?	-1.0%[19.4 µM]	-7.5%[57.1 µM]	-1.0%[57.1 µM]	.	.
C#CCOCCOCCOCCNc1nc(N2CCN(C(=O)CCCCCCCCCCNC(=O)[C@H]([C@@H](C)CC)n3cc(CCCCN=C(N)N)nn3)CC2)nc(N2CCN(C(=O)CCCCCCCCCCNC(=O)[C@H](CO)n3cc(CCCCCN)nn3)CC2)n1	?	11.9%	79.4µM*	.	22.4µM*	?
O=[N+]([O-])c1ccc([As](=O)(O)O)cc1	.	-0.5%[19.4 µM]	.	.	.	.
N#Cc1cc2c(nc1SCC(=O)Nc1ccc(OC(F)(F)F)cc1)C1CCN2CC1	-3.4%	0.2%[60.1 µM]	-3.1%	13.7%	.	.
CN(C)[C@@H]1C(=O)C(C(N)=O)=C(O)[C@@]2(O)C(=O)C3=C(O)c4c(O)ccc(Cl)c4[C@@](C)(O)C3C[C@@H]12 (some centres undefined)	?	79.4µM*	-13.4%	?	-9.0%[57.1 µM]	?
O=C(N/N=C/c1c(O)n(CCc2ccccc2)c(=O)[nH]c1=O)c1ccccc1	153.2%	-3.9%	-20.5%	?	-33.0%	-76.7*
O=C(N/N=C/c1c(O)n(C2CCCCC2)c(=S)[nH]c1=O)c1ccccc1O	5.8%	-0.3%	-12.7%	5.5%	-2.9%	?
O=c1[nH]c(=O)n(CCC2=CCCCC2)c(O)c1/C=N/Nc1ccccc1	-12.5%	-9.6%	?	1.7%	-10.8%	-1.6
ClC1=C(Cl)C(Cl)(C2(Cl)C(Cl)=C(Cl)C(Cl)=C2Cl)C(Cl)=C1Cl	.	6.7µM*	.	.	.	.
CCOC(=O)N1C(C)CN(/[N+]([O-])=N/Oc2ccc([N+](=O)[O-])cc2[N+](=O)[O-])CC1C (centres undefined)	?	4.3%	.	.	.	.
O=c1[nH]c(=O)n(CCC2=CCCCC2)c(O)c1/C=N/Nc1cccc2ccccc12	-0.2%	-14.0%	?	?	-10.1%	-65.2*
CN1CCN(C2=Nc3cc(Cl)ccc3Nc3ccccc32)CC1	79.4µM*!	-6.0%[60.1 µM]	-12.0%	?	-5.8%	11.3
N#Cc1ccc(CN2CC3(CCNCC3)C2)cc1	.	-1.7%[60.1 µM]	.	.	.	.

Source: PubChem (National Center for Advancing Translational Sciences (NCATS))
